This note sets out measurements from PubChem BioAssay (NCATS).

Results filed as inconclusive are left out. The source made the active and inactive calls. Calls follow the shape of the dose curve; as a rule, active = well fitted curve in the direction sought with a large enough effect; inconclusive = small, poorly fitted or top-dose-only effect, or another doubt; inactive = no such curve, though single readings can be large; an effect the other way counts as inactive or inconclusive.

The test system of assay [1] is HEK293T. The experiment in a line: qHTS assay to identify novel small-molecules to repurpose for Merkel cell carcinoma treatment (AID 1296009). Also: nearly all actives have a fitted effect of over 60% in size. Also: potency is read from the fitted curve at half-maximal effect. Particulars: MCC and control cell lines, CellTiter-Glo viability, 72 h; at 44.8 µM (top of the series) unless noted. In short, it runs like this: (§1)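 72 hr, 37 degree celsius; NPC 8-pt / MIPE 11-pt dose response; compound pinned in DMSO; CellTiter-Glo, 10 min RT, luminescence; normalized to no-cell and DMSO controls.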
For orientation: In qHTS, concentration-response curves come from the screen itself.

A further assay has as its system MCC-13. The description is as above. Conditions: MCC and control cell lines, CellTiter-Glo viability, 72 h; series mostly up to 46 µM. In a few lines: as §1
In general terms: ATP-based viability assays read luminescence as a measure of living cells.

For a further assay, the system named is MCC-26. The description is as above. Particulars: MCC and control cell lines, CellTiter-Glo viability, 72 h; series mostly up to 46 µM. In short, it runs like this: as §1
The next assay relates to MKL-1. The assay is described as above. Conditions: MCC and control cell lines, CellTiter-Glo viability, 72 h; series mostly up to 46 µM. In a few lines: as §1
For a further assay, the system named is MKL-2. The assay is described as above. Particulars: MCC and control cell lines, CellTiter-Glo viability, 72 h; series mostly up to 46 µM. In a few lines:
as §1

The test system of another assay is UISO. Described as above. Particulars: MCC and control cell lines, CellTiter-Glo viability, 72 h; series mostly up to 46 µM. In a few lines:
as §1

The next assay has as its system WaGa. Described as above. Conditions: MCC and control cell lines, CellTiter-Glo viability, 72 h; series mostly up to 46 µM. In a few lines: as §1
Another assay deals with NIH3T3. The assay is described as above. Conditions: MCC and control cell lines, CellTiter-Glo viability, 72 h; series mostly up to 44.8 µM. In a few lines:
as §1

A further assay relates to C33A. The assay can be described thus: Primary qHTS to identify gynecologic anti-cancer compounds using libraries of approved drugs and bioactive compounds (AID 1345084). Also: nearly all actives have a fitted effect of over 55% in size. Particulars: Gynecologic cancer cell panel viability, ATPlite luminescence, 48 h; series mostly up to 57.5 µM. In short, it runs like this: (§2)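 Measured: luminescence after ATPlite addition (15 min, RT). Exposure: 48 h, 37 C, 5% CO2.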

The subject of a further assay is CASKI. Described as above. Conditions: Gynecologic cancer cell panel viability, ATPlite luminescence, 48 h; series mostly up to 57.5 µM. In short, it runs like this:
as §2

Another assay concerns Es-2. Described as above. Conditions: Gynecologic cancer cell panel viability, ATPlite luminescence, 48 h; series mostly up to 57.5 µM. In a few lines: as §2
A further assay concerns HeLa. The description is as above. Conditions: Gynecologic cancer cell panel viability, ATPlite luminescence, 48 h; series mostly up to 57.5 µM. In short, it runs like this: as §2
For assay [2], the system named is Hek293T. Described as above. Conditions: Gynecologic cancer cell panel viability, ATPlite luminescence, 48 h, control line for the selectivity index; series mostly up to 57.5 µM. In a few lines:
as §2

A further assay has as its system JEG-3. Described as above. Conditions: Gynecologic cancer cell panel viability, ATPlite luminescence, 48 h; series mostly up to 57.5 µM. In a few lines: as §2
A further assay concerns OV90. Described as above. Conditions: Gynecologic cancer cell panel viability, ATPlite luminescence, 48 h; series mostly up to 57.5 µM. In short, it runs like this:
as §2

A further assay concerns PA-1. The assay is described as above. Particulars: Gynecologic cancer cell panel viability, ATPlite luminescence, 48 h; series mostly up to 57.5 µM. In a few lines:
as §2

A further assay has as its system Tov-21-G. The assay is described as above. Particulars: Gynecologic cancer cell panel viability, ATPlite luminescence, 48 h; series mostly up to 57.5 µM. In short, it runs like this: as §2
The next assay concerns Tov112D. Described as above. Conditions: Gynecologic cancer cell panel viability, ATPlite luminescence, 48 h; series mostly up to 57.5 µM. In a few lines: as §2
The test system of a further assay is SKOV3. The assay is described as above. Particulars: Gynecologic cancer cell panel viability, ATPlite luminescence, 48 h; series mostly up to 57.5 µM. In a few lines: as §2
The subject of the next assay is CAOV3. The assay is described as above. Particulars: Gynecologic cancer cell panel viability, ATPlite luminescence, 48 h; series mostly up to 57.5 µM. In a few lines:
as §2

For `CN(CC=CC#CC(C)(C)C)Cc1cccc2ccccc12`, the compound was classed as inactive in the assay on HEK293T [1]. For the same compound, the Potency entry in the assay with MCC-13, with MCC-26, in the assay with MKL-1, with MKL-2, with UISO and in the assay with WaGa was “inactive” each time.
For the compound `O=C(O)C1=CO[C@@H](O[C@@H]2O[C@H](CO)[C@H](O)[C@H](O)[C@H]2O)[C@@H]2C(CO)=CC[C@H]12`, the compound was called inactive in the assay with HEK293T [1]. The Potency entry with MCC-13, in the assay with MCC-26, in the assay with MKL-1, with MKL-2, in the assay with UISO and in the assay on WaGa was “inactive” throughout.
`CC(=O)N1CCN(c2ccc(OCc3nn(C)c(C)c3-c3cccc4c(CCCOc5cc(C)c(Cl)c(C)c5)c(C(=O)O)n(Cc5cccnc5)c34)cc2)CC1`: the outcome in the assay with HEK293T [1] was “inactive; activator”. The Potency result with MCC-13, in the assay on MCC-26, in the assay with MKL-1, in the assay with NIH3T3 and in the assay on UISO was “inactive” each time. Also, the values for the Potency in the assay with MKL-2 and in the assay with WaGa were 14.8 µM (active) and 11.8 µM (active), respectively.
In the case of `N#Cc1c(N(CC(=O)O)CC(=O)O)sc(C(=O)O)c1CC(=O)O`, the compound was called inactive in the assay on HEK293T [1]. The Potency entry in the assay with MCC-13, in the assay with MCC-26, with MKL-1, with UISO and in the assay on WaGa was “inactive” each time.
Turning to `O=c1cc(-c2ccc(O)c(O)c2)oc2cc(O)cc(O)c12`, the outcome in the assay on HEK293T [1] was inactive. Further, the Potency result in the assay with MCC-13, in the assay on MCC-26, in the assay on MKL-1, in the assay with MKL-2 and with UISO was “inactive” throughout.
For the compound `COc1nc(C)cnc1NS(=O)(=O)c1cccnc1-c1ccc(-c2nnco2)cc1`, the result with HEK293T [1] was inactive. For the same compound, the Potency result with MCC-13, in the assay on MCC-26, in the assay with MKL-1, in the assay on MKL-2, with NIH3T3 and with UISO was “inactive” each time. Besides, the Potency result in the assay with WaGa, in the assay on C33A, in the assay on CASKI, with Es-2, in the assay on HeLa and in the assay with Hek293T [2] was “inactive” each time. The Potency entry with JEG-3, in the assay with OV90, in the assay on PA-1, in the assay on Tov-21-G and in the assay on Tov112D was “inactive” in each case.
As for `C[C@]12CC[C@@H]3c4ccc(O)cc4CC[C@H]3[C@H]1[C@@H](O)[C@@H](O)[C@H]2O`, the call in the assay with HEK293T [1] was inactive. In addition, the Potency result in the assay with MCC-13, with MCC-26, in the assay with MKL-1, in the assay with NIH3T3, with UISO and in the assay on WaGa was “inactive” in each case.
`O=C(c1ccc(C(=O)N2CCC(N3CCCC3)CC2)c(Nc2ccccc2)c1)N1CCC(N2CCCC2)CC1`: the Potency entry in the assay on MCC-13, in the assay with MCC-26, in the assay with MKL-1, with MKL-2, in the assay on NIH3T3 and in the assay with UISO was “inactive” in each case. Further, the Potency entry in the assay on WaGa, with C33A, with CASKI, in the assay on Es-2, in the assay with HeLa and in the assay with Hek293T [2] was “inactive” in each case. Besides, the Potency result in the assay with JEG-3, in the assay on OV90, in the assay on PA-1, in the assay on SKOV3, with Tov-21-G and in the assay with Tov112D was “inactive” in each case.
As for `CC[C@H](C)n1cc(C)c2c(C(=O)NCc3c(C)cc(C)[nH]c3=O)cc(-c3ccc(N4CCNCC4)nc3)cc21`, the Potency entry in the assay with MCC-13, in the assay on MCC-26, with MKL-1, in the assay on MKL-2, in the assay with NIH3T3 and with UISO was “inactive” throughout. The Potency entry in the assay on WaGa was “inactive”.
Consider `Cc1cc2nc3c(=O)[nH]c(=O)nc-3n(CC(O)C(O)C(O)CO)c2cc1C` (configuration not stated), for which the Potency result in the assay with MCC-13, in the assay on MCC-26, in the assay with MKL-1, in the assay on MKL-2, with NIH3T3 and in the assay with UISO was “inactive” each time. In addition, the Potency result in the assay with WaGa is “inactive”.
As to `CCC(c1ccc(O)cc1)C(CC)c1ccc(O)cc1` (configuration not stated), the Potency result in the assay on MCC-13, with MCC-26, with MKL-1, with MKL-2, in the assay with NIH3T3 and with UISO was “inactive” throughout.
For the compound `O=C1C(c2c(O)[nH]c3ccccc23)=Nc2ccccc21`, the Potency result in the assay with MCC-13, in the assay with MCC-26, in the assay on MKL-1, in the assay on MKL-2, in the assay with NIH3T3 and with WaGa was “inactive” in each case. Besides, the Potency entry in the assay on C33A, with CAOV3, with CASKI, in the assay on Es-2, with HeLa and in the assay with Hek293T [2] was “inactive” in each case. Moreover, the Potency result in the assay with JEG-3, in the assay on OV90, with PA-1, in the assay with SKOV3, in the assay with Tov-21-G and in the assay with Tov112D was “inactive” throughout.
For `Cc1cc(NC(=O)Nc2ccc(N(C)C)cc2)c2cc(F)cc(F)c2n1`, the Potency result in the assay on MCC-13, in the assay on MCC-26, in the assay on MKL-1, in the assay on MKL-2, with NIH3T3 and with UISO was “inactive” each time. Moreover, the Potency result in the assay on WaGa is “inactive”.
Regarding `c1ccc(CNc2nc(N3CCOc4ccccc43)nc3c2CCCC3)cc1`, the Potency entry in the assay with MCC-13, with MCC-26, in the assay on MKL-1, in the assay on MKL-2, in the assay with NIH3T3 and with UISO was “inactive” throughout. Also, the Potency result in the assay with WaGa, in the assay with C33A, in the assay with CAOV3, in the assay with CASKI, in the assay on Es-2 and in the assay on HeLa was “inactive” in each case. The Potency result in the assay with Hek293T [2], in the assay with JEG-3, in the assay on OV90, in the assay on PA-1, with SKOV3 and with Tov-21-G was “inactive” each time. Moreover, the Potency result in the assay with Tov112D is “inactive”.
For `CCC[C@@H](NC(=O)[C@@H]1[C@H]2CCC[C@@H]2CN1C(=O)[C@@H](NC(=O)[C@@H](NC(=O)c1cnccn1)C1CCCCC1)C(C)(C)C)C(=O)C(=O)NC1CC1`, the Potency entry in the assay on MCC-13, in the assay on MCC-26, with MKL-1, in the assay with MKL-2, in the assay on NIH3T3 and in the assay on UISO was “inactive” in each case. Also, in the assay with WaGa, the Potency entry was “inactive”.
As for `CCCCC(C)(C)[C@H](O)C=C[C@H]1[C@H](O)CC(=O)[C@H]1CC=CCCCC(=O)O`, the Potency entry in the assay on MCC-13 and with MCC-26 was “inactive” in each case.
As to `C[C@@]1(c2cc(-c3cncnc3)c(F)cc2F)CCSC(N)=N1`, the Potency result in the assay with MCC-13, in the assay with MCC-26, in the assay with MKL-1, in the assay on MKL-2, with NIH3T3 and with UISO was “inactive” each time. Besides, the Potency result in the assay on WaGa, with C33A, with CAOV3, in the assay with CASKI, in the assay on Es-2 and in the assay with HeLa was “inactive” throughout. Further, the Potency entry in the assay with Hek293T [2], in the assay with JEG-3, with OV90, in the assay with PA-1, with SKOV3 and in the assay with Tov-21-G was “inactive” throughout. Also, the Potency entry in the assay on Tov112D was “inactive”.
As to `COc1cc2c(cc1OC)[C@@H]1Cc3ccc(OC)c(OC)c3CN1CC2`, the Potency entry in the assay with MCC-13, in the assay on MCC-26, in the assay on MKL-1 and in the assay on UISO was “inactive” each time. The Potency in the assay on MKL-2 was 18.7 µM (active).
For the compound `COc1cccc(OC)c1-c1cc(C(=O)NC2(C(=O)O)C3CC4CC(C3)CC2C4)nn1-c1ccnc2cc(Cl)ccc12` (configuration not stated), the Potency result in the assay with MCC-13, in the assay with MCC-26, with MKL-1, in the assay with MKL-2, with NIH3T3 and in the assay with UISO was “inactive” in each case. For the same compound, the Potency result in the assay with WaGa is “inactive”.
`Cc1ccc(C2=Nc3ccc(Cl)cc3OC2)cc1`: the Potency result in the assay on MCC-13 and with MCC-26 was “inactive” each time. The Potency in the assay on MKL-1 is 14.8 µM (active).
Take `COc1ccc2cc1Oc1ccc(cc1)C[C@H]1c3cc(c(OC)cc3CCN1C)Oc1c(OC)c(OC)cc3c1[C@H](C2)N(C)CC3`: the Potency result in the assay on MCC-13 was “inactive”.
Turning to `COc1ccc(-c2oc3c(CC=C(C)C)c(O)cc(O)c3c(=O)c2O)cc1`, the Potency result in the assay with MCC-13, in the assay on MCC-26, with MKL-1, in the assay on MKL-2, in the assay with NIH3T3 and in the assay with UISO was “inactive” throughout. The Potency entry in the assay with WaGa is “inactive”.
